High-throughput results deposited in PubChem BioAssay by National Center for Advancing Translational Sciences (NCATS).
This is a sample that favours compounds with a hit; in the whole collection about 12% have one here.
SARS PLP yeast: SARS-CoV PLP inhibition in yeast; S. cerevisiae expressing SARS-CoV PLpro, growth rescue; Potency, µM (top dose mostly 32.9 µM), inactives show at the highest dose activity, positive = growth rescue, actives largely listed as activators; hit rate 0.19% among 330,000; calls by dose curve; note: 0% is about no effect; nearly all actives have a fitted effect of over 55% in size
Pf growth 96h: P. falciparum growth inhibition at 96 hours; P. falciparum luciferase reporter growth, 96 h; Potency, µM (highest dose often 28.7 µM), without a hit: at the top dose activity change, negative = inhibition, most hits filed as inhibitors; hit rate 6.9% among 320,000; AID 504834; note: % is set by controls: 0 for no effect and ±100 for the full control effect
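Cell-based qHTS: luciferase-tagged P. falciparum in erythrocytes (2% hematocrit, 0.05% parasitemia final) incubated with compounds for 96 hours, 37 C, 5% CO2; luciferase detection reagent then added and luminescence measured.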
NS1 inh: blocks influenza NS1 protein function; Potency, µM (doses to about 46.1 µM), for inactives: at the highest dose activity, positive = more growth; hit rate 0.4% among 270,000; calls by dose curve; note: actives are rising curves; nearly all actives have a fitted effect of over 50% in size
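S. cerevisiae expressing influenza A NS1, grown in glucose, washed, then diluted 1:100 into pH 6.0 -URA galactose medium with 23 nl compound. Growth recovery read as OD600; NS1-free strain serves as control.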
Pf growth 48h: inhibits P. falciparum growth in the first generation, 48 h. P. falciparum luciferase growth in erythrocytes, 48 h. Potency, µM (top dose mostly 28.7 µM), without a hit: at the highest dose activity change, negative = inhibition, hits mostly inhibitors. hit rate 5.9% among 310,000. AID 504832; note: % is set by controls: 0 for no effect and ±100 for the full control effect
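A one-generation exposure of luciferase-tagged malaria parasites in RPMI 1640/Albumax erythrocyte culture, 37 C and 5% CO2. Inhibition is inferred from decreased luminescence after adding detection reagent.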
AMA1-RON2 inh: AMA1-RON2 (P. falciparum) interaction inhibition | AID 720542 | Potency, µM (top dose mostly 58.2 µM), for the others: top-dose activity change, negative = inhibition, usual class: inhibitors | AlphaScreen AMA1-biotinylated RON2 peptide binding | hit rate 0.2% among 360,000;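 note: 0% = vehicle wells and -100% = peptide control; nearly all actives have a fitted effect of over 45% in size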
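AMA1 (3D7) with his tag at 25 nM final met compounds first, then biotinylated RON2 peptide at 25 nM; detection used donor plus acceptor beads, 10 µg/mL apiece, read by AlphaScreen after 30 min at room temperature.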
HCV inh: inhibitors of hepatitis C virus infection; Huh7.5.1 HCVcc-Cre infection, luciferase reporter, 44 h; Potency, µM (highest dose often 41.8 µM), for inactives: at the highest dose activity change, negative = inhibition, hits mostly inhibitors; hit rate 3.4% among 340,000; note: % is set by controls: 0 for no effect and ±100 for the full control effect
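1,000 cells/well; 4 h culture; + compound; + HCVcc-Cre (~0.5 moi); 44 h; luciferase substrate, RT 15 min; read 15 sec.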
* hit, by the source's call; i = inactive; u = inconclusive; x = no result shown; [ ] = another dose, or the depositor's remark. Unless noted, calls come from the whole dose curve; as a rule, active = well fitted curve in the direction sought with a large enough effect; inconclusive = small, poorly fitted or top-dose-only effect, or another doubt; inactive = no such curve, though single readings can be large; an effect the other way counts as inactive or inconclusive. Potency is the fitted concentration of half-maximal effect.

SMILES	SARS PLP yeast	Pf growth 96h	NS1 inh	Pf growth 48h	AMA1-RON2 inh	HCV inh
Cc1nc(-c2cc(-c3nc(-c4ccc(C(F)(F)F)cc4)no3)no2)cs1	1%	3%	6%	0.66µM*	-3%	20%
Cc1ccc(NC(=O)c2ccc(OCc3c(C)noc3C)cc2)cc1C	-4%	x	x	x	-6%	4.5µM*
COc1ccc(N(CC(=O)N/N=C(\C)c2ccc(OC)c(OC)c2)S(=O)(=O)c2ccccc2)cc1	2%	42%	u	x	2%	-20%
Cc1noc(C)c1CSCC(=O)Nc1cc(C(F)(F)F)ccc1N1CCCCC1	-13%	u	x	4.7µM*	-25%	u
Cc1cccc(NC(=O)N2CCCC2C(=O)Nc2ccccc2)c1 (stereo unspecified)	0%	-21%	-1%	u	9%	31%
CN(C)CC/C=C1\c2ccccc2Sc2ccc(Cl)cc21	3%	13µM*	-6%	15µM*	-26%	u
COc1ccc(C(O)c2ncc(-c3ccccc3C)[nH]2)cc1 (stereo unspecified)	x	x	x	x	-9%	x
O=C(Nc1ccc(Br)cc1)c1ccc(F)c(S(=O)(=O)NCc2cccs2)c1	-36%	u	15%	u	11%[11.6 µM]	5µM*
CC1=NOC(=O)/C1=C\c1ccc(-c2ccccc2Br)o1	-15%	15µM*	x	5%	u	-17%
CCOc1ccc(NS(=O)(=O)c2ccc(C)c(C(=O)NCCCn3ccnc3)c2)cc1	3%	-25%	14%	u	7%	-5%
N#Cc1cccc(NC(=O)Cn2cnc(S(=O)(=O)N3CCc4ccccc43)c2)c1	-12%	4.7µM*	-8%	-25%	1%	u
Cc1ccc(NC2=C(NC(=O)c3ccccc3)C(=O)c3ccccc3C2=O)cc1Cl	-48%	u	-33%	0.29µM*	u	u
Cc1ccc(NC(=O)C2CCCN(S(=O)(=O)c3c(C)noc3C)C2)nc1 (stereo unspecified)	-5%	-1%	-5%	-14%	-25%	-18%
CN(CC(=O)Nc1ccc(OC(F)(F)F)cc1)C(=O)/C=C/c1cc2c(cc1[N+](=O)[O-])OCO2	2%	3%	x	-18%	-4%	u
COc1ccc(-c2csc(NC(=O)C3CCCCN3S(=O)(=O)c3ccccc3)n2)cc1 (stereo unspecified)	0%	7.4µM*	18%	u	-12%	u
Cn1cccc1CNCC(O)c1ccccc1 (stereo unspecified)	-1%	35%	12%	u	-17%	1%
Cc1ccc(C(=O)Nc2ccccc2C(=O)Nc2ccccn2)cc1Cl	-10%	u	6%	43%	-10%	u
CCCCN(C(=O)c1cc(-c2ccco2)nc2ccccc12)c1c(N)n(CCCC)c(=O)[nH]c1=O	-3%	u	x	u	-22%	-2%
CCOC(=O)c1cc(NC(=O)N(CC)C2CCCCC2)c(C)nc1C	14µM*	-1%[5.75 µM]	21%	1%	2%	4%
N#Cc1cccc(C#N)c1NCC1CCCO1 (stereo unspecified)	0%	31%	-1%	2%[0.00184 µM]	-7%	-4%
Cc1cc(C)nc(Nc2nc(C(N)Cc3ccccc3)cs2)n1 (stereo unspecified)	x	x	x	x	47%	x
CC[N+](C)(C)CC/C=C1/c2ccccc2Sc2ccc(Cl)cc21	0%	1.7µM*	-4%	3.7µM*	4%	-13%
CC1CN(S(=O)(=O)c2cccc(C(=O)N3CCC(C(N)=O)CC3)c2)CC(C)O1 (stereo unspecified)	1%	x	x	x	-3%	0%
O=C(c1ccc(COc2ccccc2Br)o1)N1CCN(c2ccccn2)CC1	-9%	74%	-59%	10%	-15%	-23%
CC(C)c1ccc(NC(=O)Nc2nc(C(N)c3ccccc3Cl)cs2)cc1 (stereo unspecified)	x	x	x	x	73%	x
SMILES	SARS PLP yeast	Pf growth 96h	NS1 inh	Pf growth 48h	AMA1-RON2 inh	HCV inh
O=C(Cn1cnc2ccccc2c1=O)Nc1ccc(S(=O)(=O)N2CCCC2)cc1	0%	-18%	-2%	-16%	-12%	2%
CCOC(=O)N1CCC(N2Cc3cccc(C(=O)Nc4ccc(OCC)cc4)c3C2=O)CC1	8%	u	6%	u	-16%	10%
OC(CNCc1ccccc1F)(c1ccc(F)cc1)c1ccc(F)cc1	8%	u	-2%	u	-6%	u
COc1cc(C(=O)NNC(=S)NC(=O)c2ccccc2C)cc(OC)c1OC	7%	-1%	-65%	-4%	23%	u
O=C(/C=N/O)NCCCN1CCCCCC1	-2%	u	3%	x	20%	11%
Cc1noc(C)c1CSCC(=O)Nc1cc(Cl)ccc1N1CCCCC1	-2%	6.6µM*	x	u	-7%	10µM*
COc1cc(-c2c(-c3cccc(C)c3)oc3ccccc23)cc(OC)c1OC	1%	9.3µM*	11%	u	-12%	u
Cc1ccc(SCc2cc(=O)c3c(=O)n(-c4ccccc4)[nH]c3[nH]2)cc1	0%	9.3µM*	x	3%[5.75 µM]	u	25%
CCN(CC)S(=O)(=O)c1ccc(N2CC(C(=O)NC3(C)CCS(=O)(=O)C3)CC2=O)cc1 (stereo unspecified)	2%	u	x	u	-9%	-14%
Cc1nc(C(C)N(C)Cc2c(C(=O)N3CCCCC3)nc3c(C)cccn23)c(C)s1 (stereo unspecified)	-1%	10µM*	-2%	u	15%	-3%
Cc1ccc(C(=O)c2coc3ccc(O)c(CN4CCN(C)CC4)c23)cc1	0%	32%	-2%	3.7µM*	-6%	u
CCOC(=O)Nc1c2ccccc2nc2ccccc12	-4%	10µM*	-4%	15µM*	-1%	-26%
Cc1cc(C)n2nc(C)c(-c3ccc(Cl)cc3)c2n1	-10%	7%	-21%	-6%	50%	11µM*
CCCCC1=CC2=C(c3ccco3)C(=O)C(C)(OC(=O)c3ccc(OC)cc3)C(=O)C2=CN1CCN1CCOCC1 (stereo unspecified)	1%	10µM*	-10%	u	-23%	-12%
CC1CN=C(NC(=O)c2cccc([N+](=O)[O-])c2)S1 (stereo unspecified)	12%	-7%	u	145%	-9%	0%
Cc1cc(C(=O)NCC(=O)OC(C)C(=O)N2CCOCC2)ccc1[N+](=O)[O-] (stereo unspecified)	5%	7.4µM*	x	u	8%	6%
CN(C)c1ccc(/C=C/c2ccc3ccccc3[n+]2C)cc1	-89%	u	-36%	0.83µM*	u	0.89µM*
COc1ccc(CNC(=O)CS(=O)Cc2nc(-c3ccc(OC)c(OC)c3)oc2C)cc1 (stereo unspecified)	5%	-26%	14%	-16%	5%	-4%
COCC(C)n1c(C)cc(C(=O)COC(=O)c2ccc3c(c2)NC(=O)CS3)c1C (stereo unspecified)	-6%	7.4µM*	18%	10µM*	15%	u
CCOC(=O)[C@H]1[C@H]2COc3ccc(OC)cc3[C@@H]2N2C(=O)CN(Cc3ccc(F)cc3)C(=O)[C@@]12C	-5%	u	x	u	1%	u
